Reference: article PMC4336329 (PLoS ONE, 2015)
Screen size: about 310,000 compounds; about 2,200 (0.71%) showed an effect of 50% or more. The effect is printed as a negative number. The sample as a whole holds a higher share of strong results than the screen did.

molecular target: human ether-à-go-go-related gene (hERG) potassium channel (human, UniProt Q12809); experiment: primary screen, population patch clamp on CHO cells stably expressing hERG; higher = less effect of the substance
Sequence (Q12809 whole entry, looked up): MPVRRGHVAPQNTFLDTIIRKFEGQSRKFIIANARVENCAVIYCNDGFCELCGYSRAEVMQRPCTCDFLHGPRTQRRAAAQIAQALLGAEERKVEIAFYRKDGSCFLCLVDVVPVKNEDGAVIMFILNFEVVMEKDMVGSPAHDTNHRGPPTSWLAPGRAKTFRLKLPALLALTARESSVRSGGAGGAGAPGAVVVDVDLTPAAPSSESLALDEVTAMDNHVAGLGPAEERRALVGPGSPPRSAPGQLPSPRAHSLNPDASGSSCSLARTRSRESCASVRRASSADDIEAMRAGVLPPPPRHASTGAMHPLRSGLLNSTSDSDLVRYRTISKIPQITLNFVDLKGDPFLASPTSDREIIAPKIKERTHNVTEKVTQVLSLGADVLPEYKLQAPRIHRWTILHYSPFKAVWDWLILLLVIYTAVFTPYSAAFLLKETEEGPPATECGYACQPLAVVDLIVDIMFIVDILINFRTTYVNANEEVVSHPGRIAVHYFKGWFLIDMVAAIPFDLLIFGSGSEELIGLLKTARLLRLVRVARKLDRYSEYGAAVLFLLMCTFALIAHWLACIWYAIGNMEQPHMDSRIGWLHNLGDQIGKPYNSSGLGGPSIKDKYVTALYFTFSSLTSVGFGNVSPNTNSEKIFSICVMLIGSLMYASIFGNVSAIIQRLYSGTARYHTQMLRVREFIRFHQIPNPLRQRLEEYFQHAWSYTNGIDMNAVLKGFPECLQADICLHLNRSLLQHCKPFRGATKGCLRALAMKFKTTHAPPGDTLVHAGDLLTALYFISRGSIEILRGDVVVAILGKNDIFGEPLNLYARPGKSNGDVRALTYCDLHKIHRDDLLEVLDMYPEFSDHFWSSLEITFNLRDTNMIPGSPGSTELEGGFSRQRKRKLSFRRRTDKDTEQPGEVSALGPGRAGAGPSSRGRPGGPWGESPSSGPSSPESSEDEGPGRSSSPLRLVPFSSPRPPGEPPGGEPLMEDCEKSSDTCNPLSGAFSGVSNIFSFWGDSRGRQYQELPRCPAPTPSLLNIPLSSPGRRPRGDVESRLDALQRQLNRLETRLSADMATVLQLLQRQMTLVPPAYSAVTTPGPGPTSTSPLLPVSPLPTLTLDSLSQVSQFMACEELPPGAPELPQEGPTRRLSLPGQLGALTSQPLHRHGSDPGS

SMILES | hERG current change (%, negative = inhibition) at 1uM
COc1ccc(Nc2nc(N)nc(CN3CCN(c4ccc(F)cc4)CC3)n2)cc1 | -19.3%
O=C(COc1ccc(Cl)cc1)N1CCN(Cc2ccc3c(c2)OCO3)CC1 | -6.58%
COc1ccc(N=C2SC(CC(=O)Nc3ccccc3)C(=O)N2CCN2CCOCC2)cc1 (centres unmarked) | 3.66%
Cc1ccc(-c2cc(C(=O)N3CCN(C4CCS(=O)(=O)C4)CC3)c3ccccc3n2)cc1 (centres unmarked) | -3.04%
CN1C(=O)c2ccccc2C(C(=O)O)C1c1cccc(Cl)c1 (centres unmarked) | 8.65%
CCOC(=O)C(C)(C)Sc1nc2c(cnn2-c2ccc(Cl)cc2)c(=O)[nH]1 | 4.97%
CCCC(=O)Nc1nc2ccc(NC(=O)c3ccccc3F)cc2s1 | 14.1%
OCCCNc1nc(-c2ccccc2)c2cc(Cl)ccc2n1 | 5.65%
CCN(CC)CCN(C(=O)c1ccc2c(c1)OCCO2)c1nc2cc3c(cc2s1)OCO3.Cl | -18.3%
CCOc1ccccc1N1CCN(C(=O)CCCN2C(=O)c3cccc4cccc(c34)C2=O)CC1 | 2.15%
CN1C(CC(O)c2ccccc2)CCCC1CC(O)c1ccccc1.Cl (centres unmarked) | -46.3%
CCCc1nnc(NC(=O)c2nc(S(=O)(=O)Cc3cccc(C)c3)ncc2Cl)s1 | 21%
COCC(=O)Nc1c(C(=O)N2CCCC2)oc2ccccc12 | 8.9%
CCc1ccc(CN2CCC(Oc3ccc(C(=O)N4CCCC4)cc3)CC2)cc1 | -77.5%
CCCCN(CCCC)CC(O)COc1ccc(Br)cc1 (centres unmarked) | -43.6%
C[n+]1c2n(c3ccccc31)N=C(c1cc(C(C)(C)C)c(O)c(C(C)(C)C)c1)CS2.[Br-] | -63.5%
CC(C)CCN1CCN(Cc2cccn2-c2ccccn2)CC1CCO (centres unmarked) | -36.6%
CCN(CC)c1ccc2ccc(=O)oc2c1 | 7.92%
CCOCCN1CCN(c2nnc3n2-c2ccc(Cl)cc2C(c2ccccc2Cl)=NC3)CC1.O=CO | -57.6%
O=C(CN1CCN(c2ccc([N+](=O)[O-])cc2)CC1)c1ccccc1 | -9.94%
OCC1(CCCc2ccccc2)CCN(C2CCSCC2)CC1 | -65.4%
CCCCCn1c(CN2CCN(C)CC2)nc2c1c(=O)n(C)c(=O)n2C | -5.24%

SMILES | hERG current change (%, negative = inhibition) at 1uM
Br.Nc1nc(-c2ccc(Br)cc2)cs1 | -2.25%
N#Cc1c(NC(=S)NC(=O)C2CCCC2)sc2c1CCCCC2 | 10.1%
COc1ccc(C)cc1N/C(N)=N/c1nc(C)cc(C)n1 | -64.7%
Cc1ccc(NC(=O)N(Cc2nc3ccccc3c(=O)[nH]2)Cc2cccs2)cc1 | 5.74%
CCN(Cc1ccc(NC(C)=O)cc1)CC1CCCN(CCc2cccc(F)c2)C1 (centres unmarked) | 9.42%
COc1ccc(C(=O)N2CCC(C(=O)Nc3ccc(OC)c(OC)c3)CC2)cc1 | 10.7%
O=C(Nc1cc(Br)ccc1O)C1CC(c2ccccc2Cl)=NO1 (centres unmarked) | 18.5%
CCN(CC)CCCNC(=O)C(C)n1c2ccccc2c2nc(=O)cc(C)n21 (centres unmarked) | 12.7%
F[B-](F)(F)F.OCC[NH+]=c1cc(-c2ccccc2)oc2ccc(Cl)cc12 | -71.1%
COc1ccc(C(=O)Nc2nnc(-c3cccs3)s2)cc1 | 18.6%
C=CCN(CC=C)CCOc1cc(C)ccc1[N+](=O)[O-].O=C(O)C(=O)O | 6.69%
NC(=O)CSc1nc2c(c(=O)n1-c1ccccc1)C1(CCCCC1)Cc1ccccc1-2 | 16.4%
NC(=O)NC(c1ccc(Cl)cc1)c1ccccc1Cl (centres unmarked) | 7.43%
Cc1cccc(-n2c(O)c(/C=N/NC(=O)c3ccccc3Cl)c3ccccc3c2=O)n1 | 9.11%
O=C(CN1C(=O)/C(=C/c2ccccc2F)Sc2ccccc21)N1CCN(c2ccccn2)CC1 | 12.8%
Cc1ccc(N(CC(O)CN2CCCC2)S(=O)(=O)c2ccc(C)cc2)cc1.Cl (centres unmarked) | -81.7%
Cn1c(NCCc2ccccc2)cc(=O)n(C)c1=O | 11.8%
Cc1cc(-n2cccn2)ccc1CN1CCN(CC(C)C)C(CCO)C1 (centres unmarked) | 0.354%
O=C(N/C(=C\c1ccc([N+](=O)[O-])cc1)C(=O)N1CCCCC1)c1ccco1 | -41.5%
CN1CCN(C(c2ccc(C(F)(F)F)cc2)c2ccc3cccnc3c2O)CC1 (centres unmarked) | 7.36%
N=c1c(C(=O)NCC2CCCO2)cc2c(=O)n3ccccc3nc2n1C1CCCC1 (centres unmarked) | -72.2%
CC(C)CCN1CCN(Cc2cccn2-c2nccs2)CC1CCO (centres unmarked) | -17.6%

SMILES | hERG current change (%, negative = inhibition) at 1uM
Cc1ccccc1OCCC(=O)OCC(=O)c1c(N)n(CC(C)C)c(=O)n(C)c1=O | -63.8%
Cc1ccc(C(=O)N/C(=C/c2ccco2)C(=O)NCCCn2ccnc2)cc1 | -62.5%
CC(C)COC(=O)CCNc1n[nH]c(=O)[nH]c1=O | 3.64%
Cc1nonc1OCCNc1ccc([N+](=O)[O-])cc1 | -17.1%
O=C(CSc1nc(Cc2ccccc2)nc2ccccc12)Nc1nc2c(s1)CCCC2 | 15.9%
COc1ccc(N2CCN(C(=O)c3ccc4c(=O)n(Cc5ccc6c(c5)OCO6)c(=O)[nH]c4c3)CC2)cc1 | 25%
Cc1cccn2c(=O)c3cc(C(=O)NC(C)C)c(=N)n(Cc4ccncc4)c3nc12 | -67.2%
CCCCN(C)C(=O)C1CCN(Cc2ccc(OCc3ccccc3)cc2)CC1.O=C(O)C(=O)O | -55.7%
Cc1cc(C)n2nc(C(=O)N3CCN(c4ccc([N+](=O)[O-])cc4)CC3)nc2n1 | -77.6%
CCC1CCCCN1C(=O)c1sc2nc(C)nc(N(CC)CC)c2c1C (centres unmarked) | 5.72%
CCOC(=O)C1(Cc2ccc(Cl)cc2)CCN(C(=O)C2=NNC(=O)CC2)CC1 | -61.2%
Cn1c(=O)[nH]c(=O)c2c1nc(CN1CCN(Cc3ccccc3)CC1)n2CC(N)=O | 6.48%
COc1ccc(CCNC(C)CCc2ccc(OC)cc2)cc1 (centres unmarked) | -2.61%
Cc1ccc(N2CCN(CCCN3C(=O)C4CCCN4C3=O)CC2)cc1.Cl (centres unmarked) | 4.77%
CCOC(=O)N1CCN(C(=O)Cn2cc3c(n2)CCCC3)CC1 | -51.2%
COc1ccccc1C(=O)Nc1ccnn1C1CCN(Cc2ccc3nonc3c2)CC1 | -61.8%
COc1cccc(S(=O)(=O)NCC(=O)N2CCCCCC2)c1 | 25%
O=C(NCc1ccc(Cl)cc1Cl)C(=O)N1CCCCC1 | 7%
Cc1ccc(CNC(=O)N2CCN(c3ccc(C)cc3)CC2)cc1 | 14.1%
Cc1nnc(NC(=O)CSc2nnc(CC(=O)Nc3ccccc3C)n2C)s1 | 17.4%
CSCCC(/C(O)=C(\C#N)c1nc2ccccc2[nH]1)N1C(=O)c2ccccc2C1=O (centres unmarked) | 5.68%
O=[N+]([O-])c1ccc(N(CC(O)CN2CCCCC2)S(=O)(=O)c2ccccc2)cc1 (centres unmarked) | -79.5%

SMILES | hERG current change (%, negative = inhibition) at 1uM
CCOc1ccc(C(=O)NCC(C)NC(=O)c2ccc(OCC)cc2)cc1 (centres unmarked) | 22.5%
CCOC(=O)C1CCN(C(=O)c2sccc2Cl)CC1 | 12.5%
Cc1nc(-c2ccc(C(=O)N3CCCC3)cc2)cs1 | 9.11%
Nc1ccc(Sc2ccccc2Cl)nc1 | 0.8%
CCN1CCN(c2ncnc3scc(-c4ccc(C)c(C)c4)c23)CC1 | -50.8%
COC(=O)c1ccc(C(=O)NC2CCCc3c2cnn3-c2ccc(C)c(C)c2)cc1 (centres unmarked) | 12.4%
O=C(N/C(=C\c1ccc(Br)cc1)C(=O)N1CCOCC1)c1ccc([N+](=O)[O-])cc1 | -81.6%
Cc1cc2nc(-c3ccc(SCc4ccc(C(=O)O)cc4)nc3)[nH]c2cc1C | 14.5%
C=CCN1CCN(C(c2cc(OC)ccc2OC)c2nnnn2CC2CCCO2)CC1.Cl (centres unmarked) | 12.4%
COc1ccc(OC)c(C(=O)CSc2nnc(Cc3cccs3)n2CCc2ccccc2)c1 | -6.84%
COC(=O)c1scc(C)c1S(=O)(=O)Nc1ccc(C)cc1 | 12.7%
Fc1cccc(Cl)c1CSc1ccc2nnc(-c3ccccn3)n2n1 | 1.37%
Cc1cccc(C(=O)NC2CC3CCCC(C2)N3S(=O)(=O)c2ccccc2)c1 (centres unmarked) | -63.4%
O=C(NCCN1CCOCC1)c1ccc(N2CCCC2)c([N+](=O)[O-])c1 | -2.75%
O=C(NCc1cc([N+](=O)[O-])ccc1O)c1cccnc1Sc1ccc(Cl)cc1 | 16.3%
Cc1[nH]nc2ncc(C(=O)c3cc(Cl)cc(Cl)c3O)cc12 | 10.1%
Cc1nc2nc(C)c(CCC(=O)NC3CCCCC3)c(C)n2n1 | 9.07%
CN(CC(=O)Nc1c(Cl)cccc1Cl)C(=O)CNC(=O)c1ccco1 | 8.71%
Cc1cc2c(cc1C)[n+](C)cn2CC(O)COCC1CC=CCC1.[I-] (centres unmarked) | 11%
CC(C)OCCCn1c(=N)c(S(=O)(=O)c2ccccc2)cc2c(=O)n3ccccc3nc21 | -0.118%
